# Test results as given in the supplement of paper PMC10981050.
# Where “and” joins values, the source holds several entries; their conditions need not be identical. Identical values can stand only once. Counter-ions that a name gives are not always drawn.
# Experiments:
# Assay in all cases: cell viability relative to vehicle control; higher = less cytotoxic
# Details in all cases: 10 µM
# K562 = test system: K562
# Method in brief: (§1)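 CRISPR-edited mutant clones and isogenic wild-type clones from four leukaemia lines were screened against Selleck bioactive, kinase and epigenetic probe libraries, with identity-inconsistent compounds excluded. Each compound was acoustically dispensed at a single 10 µM dose into 384-well plates holding 2000 cells in 50 µL medium per well. After 48 h the supernatant was removed and CellTiter-Glo luminescence was read. Viability was expressed as percent of the on-plate vehicle control and analysed in Genedata Screener.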
# MARIMO = test system: MARIMO
# Method in brief: as §1
# MOLM14 = test system: MOLM14
# Method in brief: as §1
# OCI-AML2 = test system: OCI-AML2
# Method in brief: as §1
SMILES,cell viability (K562; SRSF2 genotype: SRSF2 P95H/wt),cell viability (K562; SRSF2 genotype: SRSF2 wt/wt) [%],cell viability (MARIMO; SRSF2 genotype: SRSF2 P95H/wt) [%],cell viability (MARIMO; SRSF2 genotype: SRSF2 wt/wt) [%],cell viability (MOLM14; SRSF2 genotype: SRSF2 P95H/wt) [%],cell viability (MOLM14; SRSF2 genotype: SRSF2 wt/wt) [%],cell viability (OCI-AML2; SRSF2 genotype: P95H/wt) [%],cell viability (OCI-AML2; SRSF2 genotype: wt/wt) [%]
CCCCCCCCCC(=O)OCC(COC(=O)CCCCCCCCC)OC(=O)CCCCCCCCC [Glyceryl tridecanoate],105% and 101%,100,106,114,100,104,97.2,98.6
Cc1ccnc(NS(=O)(=O)c2ccc(N)cc2)n1 [Sulfamerazine],99.9% and 106%,101,105,104,99.7,107,107,89.9
CNC(CC(=O)O)C(=O)O [NMDA (N-Methyl-D-aspartic acid)],102% and 94.2%,99.7,101,99.5,100,99,94.4,107
CN(C)CCc1c[nH]c2ccc(Cn3cncn3)cc12 [Rizatriptan Benzoate (Maxalt)],86.7% and 84.6%,84.2,76.2,82.7,86.7,85.6,92.7,83.5
Cc1cc(=O)oc2c(C=O)c(O)ccc12,110% and 118%,112,99,97.4,94.8,109,92.5,98.3
OC[C@@H](O)[C@@H](O)[C@@H](O)CO [Ribitol (Adonitol)],94.5% and 97%,96.2,89.7,93.4,97.9,94.3,90,97.9
CCOc1nc2cccc(C(=O)O)c2n1Cc1ccc(-c2ccccc2-c2noc(=O)[nH]2)cc1 [Azilsartan (TAK-536)],106% and 104%,97.9,93.5,103,99.2,103,101,101
CN1CC(O)c2cc(N=NC(N)=O)c(O)cc21 (centres undefined) [Carbazochrome],98.5% and 95.6%,89.4,99.4,94.8,95.7,101,98.8,95.4
Cc1cccc(Nc2cc(Cl)nc(SCC(=O)O)n2)c1C,95.6% and 95.5%,97.2,98.9,99.9,95.9,98.5,90.3,94.4
C=CC(=O)N1CCN(CCCn2c(=O)c(-c3c(Cl)c(OC)cc(OC)c3Cl)cc3cnc(NC)nc32)CC1,85.1% and 88.1%,86.8,63.3,72.7,85.3,88.1,65.2,69.4
N[C@@H](Cc1cc(I)c(Oc2cc(I)c(O)c(I)c2)c(I)c1)C(=O)O [Levothyroxine sodium],89.6% and 92.8%,106,102,104,92.9,101,100,94.3
Cc1c[nH]c(C=C2C(=O)Nc3ccccc32)c1CCC(=O)O,91.9% and 93.8%,91.2,95.2,92.2,32.7,28,54.2,58.1
CCCCN1CCCCC1C(=O)Nc1c(C)cccc1C (centres undefined) [Bupivacaine hydrochloride (Marcain)],92% and 102%,98.8,97.7,103,98.5,102,100,104
O=CCc1ccccc1 [Phenylacetaldehyde],99.4% and 97.2%,92.8,97.5,95.2,107,97.2,99.5,93.5
CCCC1O[C@@H]2C[C@H]3[C@@H]4CCC5=CC(=O)C=C[C@]5(C)[C@H]4[C@@H](O)C[C@]3(C)[C@]2(C(=O)CO)O1 (some centres undefined) [Budesonide],85.5% and 95.1%,83.7,97.6,103,86.1,84,70.5,87.6
COc1ccc2cc3[n+](cc2c1OC)CCc1cc2c(cc1-3)OCO2 [Berberine Sulfate],62.4% and 69.2%,72.4,66.7,59.5,71,75.3,49.8,46.2
COc1ccc(-c2cc(=O)c3c(O)cc(O[C@@H]4O[C@H](CO[C@@H]5O[C@@H](C)[C@H](O)[C@@H](O)[C@H]5O)[C@@H](O)[C@H](O)[C@H]4O)cc3o2)cc1O [Diosmin],90.8% and 97.8%,89.9,94.8,101,97.6,92.4,90.4,92.4
C[C@]1(c2nc3c(C(N)=O)cccc3[nH]2)CCCN1 [ABT-888 (Veliparib)],93.1% and 93%,89.4,91,96.5,82.4,79,70.2,83.5
NCCc1c[nH]cn1 [Histamine 2HCl],99% and 106%,105,96.7,96.1,69,82.3,110,88.3
O=c1[nH]c(=O)n([C@H]2C[C@H](O)[C@@H](CO)O2)cc1Br [Bromodeoxyuridine (BrdU)],90.5% and 102%,96.1,91.2,88,80.8,79.1,90.5,99.9
C[C@@H](O)[C@H]1C(=O)N2C(C(=O)O)=C(S[C@@H]3CN[C@H](C(=O)N(C)C)C3)[C@H](C)[C@H]12 [Meropenem],103% and 109%,106,94.7,96.9,103,101,111,101
NC(=O)c1[nH]cnc1N [4-Amino-5-imidazolecarboxamide],101% and 104%,105,101,107,99.1,108,97.3,108

SMILES,cell viability (K562; SRSF2 genotype: SRSF2 P95H/wt),cell viability (K562; SRSF2 genotype: SRSF2 wt/wt) [%],cell viability (MARIMO; SRSF2 genotype: SRSF2 P95H/wt) [%],cell viability (MARIMO; SRSF2 genotype: SRSF2 wt/wt) [%],cell viability (MOLM14; SRSF2 genotype: SRSF2 P95H/wt) [%],cell viability (MOLM14; SRSF2 genotype: SRSF2 wt/wt) [%],cell viability (OCI-AML2; SRSF2 genotype: P95H/wt) [%],cell viability (OCI-AML2; SRSF2 genotype: wt/wt) [%]
Cn1c(=O)cc(C(=O)Nc2ccc3c(c2)OCCO3)c2ccccc21,97.4% and 96%,94,99,104,102,100,93.4,101
O=S(=O)(N=Cc1c(O)ccc2ccccc12)c1cccs1,100% and 99.8%,95.2,100,97.3,100,99,101,103
CC(=O)Nc1ccc(OC(=O)c2ccccc2OC(C)=O)cc1 [Benorylate],102%,98.9,104,100,104,101,107,108
CC(C)(NS(=O)(=O)c1ccc2c(Cl)cnc(N=C(N)N)c2c1)C(=O)O,102% and 104%,104,101,111,101,102,99.1,117
"O=C(CCCCCCC(=O)Nc1ccccc1)NO [Vorinostat (SAHA, MK0683)]",1.62% and 17.9%,10.1,4.92,8.5,0.83,0.28,1.15,4.64
O=C(O)c1c[nH]c2cc(Cl)c(-c3ccc(C4(O)CCC4)cc3)cc12,91.2% and 101%,95.2,92.8,115,106,102,86.5,96.9
CCn1cc(C(=O)O)c(=O)c2cc(F)c(N3CCN(C)CC3)cc21 [Pefloxacin Mesylate Dihydrate],83.5% and 78%,80.7,88,94.2,87.7,92.1,90.9,94.8
COc1cc2nc(N(C)CCCNC(=O)C3CCCO3)nc(N)c2cc1OC (centres undefined) [Alfuzosin hydrochloride (Uroxatral)],97% and 98.6%,95.3,91.3,98.1,96.7,97.5,90.7,103
Cc1cc(NS(=O)(=O)c2ccc(N)cc2)no1 [Sulfamethoxazole sodium],107% and 94.7%,100,101,110,102,104,93.1,109
O=C1OC(C(O)CO)C([O-])=C1O.[Na+] (centres undefined) [Sodium erythorbate],104% and 106%,114,106,107,102,110,114,119
Oc1ccc2c(c1)OCO2 [Sesamol],96.7% and 82%,83.8,76.8,88.2,86.5,88,92,92.1
CCn1cc(NC(=S)Nc2cc(Cl)ccc2OC)c(C(N)=O)n1,92% and 90.5%,89.8,99.1,99.4,96.9,95,95.2,92.5
Oc1c(Cl)cc(Cl)c2cccnc12 [Chloroxine],62.1% and 63.6%,66.6,21.6,14.7,55.5,63.2,1.78,3.9
CC(C)(O)CC(=O)NCCn1ccc2ncnc(Nc3ccc(Oc4cccc(C(F)(F)F)c4)c(Cl)c3)c21,69.4% and 63.5%,72.6,69.7,93.9,76.5,79.4,74.8,76.8
O=C(CCCCCN1C(=O)c2cccc3cccc(c23)C1=O)NO [Scriptaid],1.69% and 12.5%,11.4,4.53,4.11,0.6,0.53,0.32,0.98
COc1ccc(C2CNC(=O)C2)cc1OC1CCCC1 (centres undefined) [Rolipram],92.9% and 98%,98.6,104,102,101,103,108,110
CC(C)=CCCC(C)=CCCC(C)=CCCC(C)=CCC1=C(C)C(=O)c2ccccc2C1=O [Vitamin K2],93.6% and 95.4%,102,82.8,92.6,87.7,101,88.6,89.1
N#Cc1ccc(C(c2ccc(C#N)cc2)n2cncn2)cc1 [Letrozole],95.7% and 97.2%,91.9,91.9,94,96.8,92.3,87.5,90.1
Cn1ncc(Cl)c1-c1cc(C(=O)N[C@H](CN)Cc2cccc(F)c2)sc1Cl,49.3% and 45.9%,51,67.5,63.7,34.9,37.3,33.6,48.6
NC(=O)[C@H](CCCN=C(N)CCl)NC(=O)c1ccccc1 [Cl-amidine],101% and 98%,95.7,101,97.2,98.4,99,111,102
Fc1ccc(C(c2ccc(F)cc2)N2CCN(C/C=C/c3ccccc3)CC2)cc1 [Flunarizine 2HCl],67.8% and 82.2%,72.8,50.4,37.9,46.8,60.7,28.7,26.7
